Measured values as given in PubChem BioAssay (NCI).
Compounds without any hit were thinned out: in the full panel of roughly 83,000, 20% have a hit.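 Interpretation: 100, growth as untreated; towards 0, rising growth inhibition; 0, no net growth; 0 to -100, cell death. Compounds scoring below 10 were considered active.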 Calls of active or inactive are those of the source.

Experiments:
Experiment in all cases: NCI-60 one-dose screen, 48 h (100 = growth as untreated, 0 = no growth, -100 = all killed)
NCI-H226 lung = settings: 10 µM unless noted
NCI-H322M lung = settings: 10 µM unless noted
HOP-62 NSCLC = settings: 10 µM unless noted
A549/ATCC NSCLC = settings: 10 µM unless noted
COLO 205 colon = settings: 10 µM
HT29 colon = settings: 10 µM unless noted
PC-3 prostate = settings: 10 µM unless noted
TK-10 renal = settings: 10 µM unless noted
CAKI-1 renal = settings: 10 µM unless noted
OVCAR-8 ovarian = settings: 10 µM unless noted
OVCAR-4 ovarian = settings: 10 µM unless noted
SK-OV-3 ovarian = settings: 10 µM unless noted
HS 578T breast = settings: 10 µM unless noted
EKVX NSCLC = settings: 10 µM unless noted
A498 renal = settings: 10 µM unless noted
CCRF-CEM leukemia = settings: 10 µM unless noted
HOP-92 NSCLC = settings: 10 µM unless noted
NCI-H522 lung = settings: 10 µM unless noted
SNB-19 CNS = settings: 10 µM unless noted

Measured: growth

OB([O][Hg][c]1ccccc1)[O][Hg][c]1ccccc1
inactive: NCI-H226 lung 54.9% | A549/ATCC NSCLC 24%
active: NCI-H322M lung -22.4% | HOP-62 NSCLC -90.3% | COLO 205 colon -100% | HT29 colon -55.8% | PC-3 prostate -60.4% | TK-10 renal -94.5% | CAKI-1 renal -92.4% | OVCAR-8 ovarian -97.1% | OVCAR-4 ovarian 7.38% | SK-OV-3 ovarian -62.7% | HS 578T breast -5.59%

CC(=O)N(C)C1=Nc2ccc(Cl)cc2C(c2ccccc2)=[N+]([O-])C1
inactive: NCI-H226 lung 105% | NCI-H322M lung 82.6% | HOP-62 NSCLC 96.3% | A549/ATCC NSCLC 106% | COLO 205 colon 105% | HT29 colon 104% | EKVX NSCLC 115% | TK-10 renal 102% | CAKI-1 renal 99.8% | A498 renal 106% | CCRF-CEM leukemia 125% | OVCAR-8 ovarian 102% | OVCAR-4 ovarian 114% | SK-OV-3 ovarian 102% | HS 578T breast 111%

O=C1c2ccccc2C(=O)N1[N+](=O)[O-]
active: SNB-19 CNS 6.79%
inactive: NCI-H226 lung 95.6% | NCI-H322M lung 84.4% | HOP-92 NSCLC 91.1% | NCI-H522 lung 88.7% | A549/ATCC NSCLC 95.4% | COLO 205 colon 116% | PC-3 prostate 94.9% | TK-10 renal 93.2% | CAKI-1 renal 106% | A498 renal 93.6% | CCRF-CEM leukemia 90% | OVCAR-4 ovarian 109% | SK-OV-3 ovarian 114% | HS 578T breast 106%

C=CCN1C(=O)C(CC)(CCC(C)C)C(=O)NC1=S (stereo not given)
inactive: NCI-H226 lung 104% | NCI-H322M lung 106% | HOP-62 NSCLC 113% | A549/ATCC NSCLC 98.7% | HT29 colon 103% | SNB-19 CNS 100% | PC-3 prostate 91.7% | TK-10 renal 115% | CAKI-1 renal 97.7% | CCRF-CEM leukemia 86.3% | OVCAR-8 ovarian 99.4% | OVCAR-4 ovarian 106% | SK-OV-3 ovarian 100%

CC[CH2][Pb]([CH2]CC)([CH2]CC)[O]C(=O)C(F)(F)F
active: NCI-H226 lung -61.6% | NCI-H322M lung -98.3% | HOP-62 NSCLC -84.3% | COLO 205 colon -72.5% | HT29 colon -61.5% | CAKI-1 renal -95.2% | A498 renal -97.6% | OVCAR-8 ovarian -69.4% | OVCAR-4 ovarian -97.4% | SK-OV-3 ovarian -74.6% | HS 578T breast -10.4%

O=C1NC(=O)C(=Cc2cn(Cc3ccccc3)c3ccccc23)C(=O)N1
active: NCI-H226 lung -68.9%
inactive: NCI-H322M lung 81.7% | HOP-92 NSCLC 79.3% | NCI-H522 lung 102% | COLO 205 colon 18.3% | HT29 colon 105% | PC-3 prostate 84.2% | EKVX NSCLC 63.7% | TK-10 renal 28.8% | CAKI-1 renal 62.4% | CCRF-CEM leukemia 98.1% | OVCAR-4 ovarian 68.3% | SK-OV-3 ovarian 53.2% | HS 578T breast 78%

C/C1=C/C(=O)O[C@@H]2C[C@@H](CC[C@H](C)/C=C\C=C\CC1)O[C@@](OCCc1ccccc1)([C@@H]1CSC(=O)N1)C2
active: HOP-62 NSCLC -15.8% | HOP-92 NSCLC -58.9% | NCI-H522 lung 7.26% | COLO 205 colon 5.64% | EKVX NSCLC 1.32% | TK-10 renal -68.1% | CAKI-1 renal -74.3% | A498 renal -29.1% | OVCAR-4 ovarian -4.5% | HS 578T breast -2.84%
inactive: NCI-H322M lung 27.8% | A549/ATCC NSCLC 15.4% | PC-3 prostate 18.3% | CCRF-CEM leukemia 21.2% | OVCAR-8 ovarian 46.2%

O=C(O)C1(Br)CC12c1ccccc1-c1ccccc12 (stereo not given)
inactive: NCI-H226 lung 98.9% | HOP-92 NSCLC 100% | NCI-H522 lung 95.9% | A549/ATCC NSCLC 98.4% | COLO 205 colon 115% | EKVX NSCLC 116% | TK-10 renal 88% | CCRF-CEM leukemia 97.4% | OVCAR-8 ovarian 99.6% | OVCAR-4 ovarian 107% | SK-OV-3 ovarian 101% | HS 578T breast 110%

ClCCN(CCCl)C(c1ccccc1)c1ccc(Cl)cc1 (stereo not given)
inactive: NCI-H226 lung 75.4% | HOP-62 NSCLC 108% | HOP-92 NSCLC 57.4% | NCI-H522 lung 65% | A549/ATCC NSCLC 88.9% | COLO 205 colon 114% | HT29 colon 63% | PC-3 prostate 52% | EKVX NSCLC 102% | TK-10 renal 81.1% | CAKI-1 renal 10.1% | CCRF-CEM leukemia 15.3% | OVCAR-8 ovarian 77.7% | OVCAR-4 ovarian 96.9% | SK-OV-3 ovarian 109%

O=[N+]([O-])c1ccc(/C=C/C=C/c2ccc(S(=O)(=O)F)cc2)c(Cl)c1
inactive: NCI-H322M lung 94.7% | HOP-62 NSCLC 99.9% | HOP-92 NSCLC 86.1% | NCI-H522 lung 83.8% | A549/ATCC NSCLC 98.6% | HT29 colon 96% | SNB-19 CNS 94.3% | CAKI-1 renal 98.3% | CCRF-CEM leukemia 85.8% | OVCAR-8 ovarian 99% | OVCAR-4 ovarian 87.5% | SK-OV-3 ovarian 98%
